# Source: PubChem BioAssay
# Only some compounds are listed: those with a hit (about 1.3% of all), similar ones and a draw of the others.
# S1P2 agonist = activates the human S1P2 receptor | activation, % at 4.5 µM | S1P2-expressing cell line, agonist reporter read-out | hit rate 0.46% among 97,000 | O95136; in the data active means activation above about 16%;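 further: 0% = vehicle low control and 100% = maximal reference agonist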
# S1P2 antag = blocks the human S1P2 receptor; AID 736; hit rate 0.21% among 97,000; O95136; cell-based S1P2 antagonist assay, inhibition at 5 uM; inhibition, % at 5 µM; in the data active means inhibition above about 45%;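 further: CRE beta-lactamase reporter cells expressing human S1P2 stimulated with S1P; 0% = agonist at EC80 alone and 100% = agonist plus reference antagonist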
# GALR2 blocker = GALR2 (human) receptor antagonism. O43603. AID 828. GALR2-expressing cells, antagonist mode. inhibition, % at 4 µM. hit rate 0.39% among 140,000; in the data active means inhibition above about 27%;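 further: cells stimulated with galanin 1-16 at roughly its EC80; 0% = agonist challenge control and 100% = basal control without agonist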
# PTPN22 act = LYP (human) phosphatase activation | Q9Y2R2 | recombinant LYP, DiFMUP fluorescence; 0 = plate median, 100 = signal doubled | activation, % at 2 µM | hit rate 0.11% among 96,000;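 active means activation at 2 µM above a set limit, the mean plus 5 SD, cut at about 37% in these data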
# Target sequence (Q9Y2R2 whole entry, looked up): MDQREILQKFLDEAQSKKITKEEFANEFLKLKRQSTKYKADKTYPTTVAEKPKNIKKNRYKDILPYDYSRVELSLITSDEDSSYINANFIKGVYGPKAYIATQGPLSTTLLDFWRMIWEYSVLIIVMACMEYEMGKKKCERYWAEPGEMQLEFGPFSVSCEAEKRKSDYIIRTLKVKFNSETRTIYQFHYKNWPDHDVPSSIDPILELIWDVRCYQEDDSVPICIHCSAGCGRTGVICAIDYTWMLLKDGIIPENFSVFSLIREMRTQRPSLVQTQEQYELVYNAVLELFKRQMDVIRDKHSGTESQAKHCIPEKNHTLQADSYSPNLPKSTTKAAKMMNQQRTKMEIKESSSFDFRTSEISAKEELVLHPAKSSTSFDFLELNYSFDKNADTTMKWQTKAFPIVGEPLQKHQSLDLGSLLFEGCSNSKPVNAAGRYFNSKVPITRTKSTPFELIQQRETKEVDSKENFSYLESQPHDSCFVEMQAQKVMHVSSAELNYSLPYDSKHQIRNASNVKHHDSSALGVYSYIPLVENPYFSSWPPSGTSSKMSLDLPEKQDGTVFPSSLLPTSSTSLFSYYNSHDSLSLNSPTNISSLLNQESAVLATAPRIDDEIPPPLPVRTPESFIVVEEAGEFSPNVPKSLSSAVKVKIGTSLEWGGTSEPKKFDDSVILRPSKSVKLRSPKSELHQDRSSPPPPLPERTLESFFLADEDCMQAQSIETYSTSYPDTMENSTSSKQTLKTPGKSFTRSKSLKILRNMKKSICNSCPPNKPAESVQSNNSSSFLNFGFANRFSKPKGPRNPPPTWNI
# PTPN22 inh 2 = blocks human PTPN22 phosphatase activity | AID 640 | Q9Y2R2 | hit rate 0.21% among 96,000 | inhibition, % at 2 µM | recombinant LYP catalytic domain, DiFMUP fluorescence;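 active means inhibition at 2 µM at or above a set limit, the screen mean plus 3 SD, cut at about 24% in these data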;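 further: 0% = DMSO with enzyme and 100% = enzyme fully blocked by orthovanadate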
# GALR2 agonist = GALR2 (human) receptor agonism. O43603. GALR2-expressing cells, agonist activation read-out. activation, % (concentration not given with the values). hit rate 0.48% among 140,000; in the data active means activation above about 5%, passing the limit was not always enough;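 further: 0% = vehicle buffer wells and 100% = reference agonist at full effect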
# * = called active by the depositor; · = no result given.
SMILES,S1P2 agonist,S1P2 antag,GALR2 blocker,PTPN22 act,PTPN22 inh 2,GALR2 agonist
CCCn1c(=N)c(C#N)cc2c(=O)n3ccccc3nc21,·,·,8.4,·,·,0.2
CCCNc1cc(=O)n(C)c(=O)n1C,-1.9,1.2,4.2,-25.9,25.4*,-2.1
N#Cc1cc2c(nc1SCC(=O)N1CCCCC1)CCCC2,31.5*,16.6,-0.3,6.7,-8.5,0.8
CC(C)[C@H](NC(=O)c1cccc(S(=O)(=O)N2CCOCC2)c1)C(=O)Nc1nc2ccccc2s1,·,·,20.1,·,·,-1.2
CCOC(=O)c1sc(NC(=O)C(CC)Sc2nc3ccccc3[nH]2)nc1C (stereo not given),-3.3,-6.9,-1.9,-24.0,25.3*,-1.1
CN(C)S(=O)(=O)c1ccc(N2CCCC2)c(C(=O)NC(c2ccccc2)c2ccccc2)c1,-1.1,-9.7,7.3,-14.8,13.4,-1.9
Cc1cc(C(C#N)c2cccc(Cl)c2)n2ncnc2n1 (stereo not given),-9.0,14.3,6.2,-2.7,4.4,-1.5
COc1ccc(NC(=O)CSc2nnc(-c3ccccc3)n2N)cc1,-1.4,-3.3,3.2,0.3,-0.9,-1.5
Cc1nc(NCCc2ccccc2F)c(C#N)c(C)c1[N+](=O)[O-],2.5,-28.4,2.7,0.1,-2.1,0.2
O=Cc1cnc(N2CCOCC2)nc1,·,·,-8.1,·,·,0.1
CCOC(=O)CS(=O)(=O)c1nc(-c2ccccc2)cc(C(F)(F)F)n1,-2.9,-8.5,59.1*,-6.2,7.7,7.2
Cc1scc(C(=O)O)c1-c1c(C(=O)O)csc1C,·,·,-7.7,·,·,-2.6
COC(=O)[C@H]1CCCN1C(=O)Nc1cccc(Oc2c(F)c(F)c(F)c(F)c2F)c1,-4.2,1.9,8.4,4.7,-7.2,14.2*
COc1ccc(CCn2c(N)c(C(=O)NCc3ccco3)c3nc4ccccc4nc32)cc1,·,·,4.5,·,·,1.0
OCC[C@@H]1C[C@@H](O)[C@H](O)[C@]2(CCCCO2)O1,·,·,6.1,·,·,-0.8
O=C(NCCC(=O)N1CCN(c2ncccn2)CC1)c1ccccc1Cl,-2.1,-3.6,-16.3,4.6,-7.3,-1.6
CCn1c2ccccc2c2cc(NC(=O)CSc3nnc(-c4ccc(OC)cc4)n3N)ccc21,-11.4,30.3,9.1,-7.8,5.2,5.2*
COc1ccc(C(NC(=O)c2c(F)c(F)c(F)c(F)c2F)c2ccccc2)cc1 (stereo not given),·,·,11.4,·,·,-1.1
CCOC(=O)C1C(=O)CC(C)(O)C(C(=O)OCC)C1c1ccccc1 (stereo not given),-5.4,107.7*,12.2,6.9,-6.4,-1.7
COc1cc(/C=N\Nc2nc3ccccc3[nH]2)cc(OC)c1OC,4.1,-5.8,12.1,9.9,-6.4,-2.2
Cc1cc(-n2c(=O)c(C#N)cc3c(=O)n4cccc(C)c4nc32)no1,·,·,-7.0,·,·,19.1*
CC1=CC2=NC(=O)/C(=C\c3cc(C)n(-c4ccccc4F)c3C)C(=N)N2O1,·,·,6.6,·,·,5.4*
CCOC(=O)c1cnc2c(C)c(Cl)ccc2c1Nc1ccc(S(=O)(=O)Nc2ncccn2)cc1,·,·,2.3,·,·,0.1
COc1ccc(CCC(C)Nc2cccc(F)c2)cc1 (stereo not given),-1.0,-29.5,-15.6,8.9,-6.6,0.5
CCOC(=O)N1CCN(C(=O)c2cccc(OC)c2OC)CC1,-1.7,-11.9,-22.1,-0.2,-3.4,0.2
SMILES,S1P2 agonist,S1P2 antag,GALR2 blocker,PTPN22 act,PTPN22 inh 2,GALR2 agonist
CC(=O)c1ccccc1OCCn1nnc(-c2ccc(C)cc2)n1,-6.0,-3.3,5.4,-3.3,6.9,-2.1
Cc1cc(NC(=O)COC(=O)c2oc3c(ccc4ccccc43)c2C)no1,·,·,1.8,·,·,5.1*
COCc1cc(C)nc(Nc2ccccc2C)c1C#N,-5.5,-34.8,2.9,-26.5,26.0*,-2.9
Cc1ccc(-c2cc(C(=O)OCC(=O)Nc3cc(C)on3)c3ccccc3n2)c(C)c1,-1.1,-1.6,-2.0,3.6,-6.1,-1.8
O=C(Nc1ccc2c(c1)OCCO2)C1CCN(C(=O)c2ccccc2)CC1,23.7*,9.5,3.5,-4.9,2.2,-2.7
CCN1C(=C2C(=O)c3ccccc3C2=O)C=Cc2ccccc21,-5.5,-13.6,-3.8,1.4,-5.0,-1.0
Cc1ccc(NC(=O)CN2C(=O)S/C(=C\c3cccn3-c3cccc(C(=O)O)c3)C2=O)c(C)c1,-1.6,9.8,2.2,-48.3,49.6*,-1.7
CC(c1ccco1)N(C(=O)c1ccccc1NS(=O)(=O)c1ccc(Cl)c([N+](=O)[O-])c1)c1ccccn1 (stereo not given),·,·,7.3,·,·,-0.9
CCOC(=O)C1=C(O)/C(=C/c2cn(CC(=O)NCC3CCCO3)c3ccccc23)SC1=Nc1ccc(C)cc1 (stereo not given),-5.5,3.1,34.1*,-18.7,19.1,0.6
Cc1[nH]c2ccc(OCc3ccccc3)cc2c1CCN1C(=O)OC(C)(C)C1(C)O (stereo not given),-3.2,-7.9,-1.9,-6.3,3.6,-2.7
COc1cc2c(cc1NC(=O)CN(C)Cc1cccc(OC)c1OC)oc1ccccc12,·,·,3.7,·,·,0.2
COc1ccc(-c2cc(C(=O)Nc3ccc(Cl)cc3Cl)c3ccccc3n2)cc1OC,·,·,8.1,·,·,0.1
Cc1ccc(S(=O)(=O)CCC(=O)N2CCc3ccccc32)cc1,41.5*,-7.6,-6.7,6.0,-3.6,-0.8
Cc1c(Cl)cccc1NC(=S)N1CCN(Cc2ccc3c(c2)OCO3)CC1,·,·,8.3,·,·,-2.4
CC(C)CNc1nnnc2c1sc1nc(N3CCOCC3)c3c(c12)CC(C)(C)SC3,1.5,-29.4,3.8,-20.9,24.6*,-0.3
COc1cc(C2C(C#N)=C(C)NC3=C2C(=O)c2ccccc23)cc(OC)c1OC (stereo not given),7.2,-2.1,30.6*,3.9,-7.2,-2.3
CC1Oc2ccccc2N(CC(=O)NCCc2ccccc2)C1=O (stereo not given),1.9,-14.9,-2.5,3.4,-7.1,-0.7
COc1ccc(C(=O)C(CO)Oc2ccccc2OC)cc1OC (stereo not given),19.2*,13.1,-7.5,-9.7,7.0,-1.7
CC[n+]1c(P(=O)([O-])c2ccccc2)[nH]c2ccccc21,-4.7,-0.1,-2.0,9.4,-5.0,-3.3
N#C/C(=C\c1ccc(Sc2nc3ccccc3[nH]2)o1)c1ccccc1,-2.5,-22.0,6.4,-8.7,10.6,-2.3
Cc1ccc(-n2c(=O)c(C#N)cc3c(=O)n4ccccc4nc32)cc1,·,·,-5.5,·,·,8.7*
Cc1cccc(-n2c(=O)c(C#N)cc3c(=O)n4ccccc4nc32)c1,39.3*,-63.1,-15.5,15.9,-17.1,23.9*
CCc1cccc(C)c1NC(=O)CNCc1ccccc1,·,·,-2.9,·,·,-1.6
CC(C)OCCCNC(=O)c1c(N)n(/N=C/c2cccs2)c2nc3ccccc3nc12,18.0*,-27.5,-18.1,-2.9,7.5,3.0
CCOC(=O)Cc1nc2ccccc2[nH]1,-5.3,-11.3,5.0,-11.3,14.2,5.4*
CC(C)NC(=O)c1ccc2c(c1)S(=O)(=O)c1ccccc1C2=O,18.2*,-45.6,-14.2,-1.5,2.7,2.2
CCN(Cc1nc2ccccc2c(=O)[nH]1)Cc1nc2cc(OC)c(OC)cc2c(=O)[nH]1,17.6*,-63.3,-9.3,-2.6,2.2,-0.7
